Test results published in PubChem BioAssay (NCI).
This is part of a sample that, as a whole, favours compounds with a hit. Of some 83,000 tested, about 20% had one in any assay.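 Activity criterion: percent growth below 10, measured after cells in 96-well plates were exposed to a single compound concentration for 48 hours.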 Calls of active or inactive are those of the source.

What was measured:
Assay in all cases: NCI-60 one-dose screen, 48 h (100 = growth as untreated, 0 = no growth, -100 = all killed)
Settings in all cases: 10 µM
HT29 colon = tested on: HT29 colon
SNB-75 CNS = tested on: SNB-75 CNS
SNB-19 CNS = tested on: SNB-19 CNS
U251 CNS = tested on: U251 CNS
PC-3 prostate = tested on: PC-3 prostate
SK-MEL-5 melanoma = tested on: SK-MEL-5 melanoma
UACC-62 melanoma = tested on: UACC-62 melanoma
LOX IMVI melanoma = tested on: LOX IMVI melanoma
SK-MEL-28 melanoma = tested on: SK-MEL-28 melanoma
SK-MEL-2 melanoma = tested on: SK-MEL-2 melanoma
SN12C renal = tested on: SN12C renal
UO-31 renal = tested on: UO-31 renal
TK-10 renal = tested on: TK-10 renal
ACHN renal = tested on: ACHN renal
CAKI-1 renal = tested on: CAKI-1 renal
A498 renal = tested on: A498 renal
MOLT-4 leukemia = tested on: MOLT-4 leukemia
SR leukemia = tested on: SR leukemia
CCRF-CEM leukemia = tested on: CCRF-CEM leukemia

Measured: growth

CC(C)(C)c1cc(Br)cc(C(C)(C)C)c1O
inactive: HT29 colon 113% | SNB-75 CNS 95.7% | SNB-19 CNS 104% | U251 CNS 99.8% | PC-3 prostate 94.4% | SK-MEL-5 melanoma 102% | UACC-62 melanoma 99.3% | LOX IMVI melanoma 99.1% | SK-MEL-28 melanoma 112% | SK-MEL-2 melanoma 118% | SN12C renal 96.5% | UO-31 renal 86.6% | TK-10 renal 113% | ACHN renal 106% | CAKI-1 renal 89.5% | A498 renal 120% | MOLT-4 leukemia 96% | SR leukemia 92.3%

c1ccc(CSc2nnc3c4c5c(sc4nc(-c4cccnc4)n23)CCCCCC5)cc1
active: PC-3 prostate 9.01% | SK-MEL-5 melanoma -46%
inactive: HT29 colon 22.4% | SNB-75 CNS 74.1% | SNB-19 CNS 46.5% | U251 CNS 16.8% | UACC-62 melanoma 34.9% | LOX IMVI melanoma 60.1% | SK-MEL-28 melanoma 49.2% | SK-MEL-2 melanoma 16.5% | SN12C renal 56.5% | UO-31 renal 94.8% | TK-10 renal 72.2% | ACHN renal 73.7% | CAKI-1 renal 71.6% | A498 renal 58.5% | CCRF-CEM leukemia 25.2% | SR leukemia 46.5%

CC/C(C)=C(\C)C(=O)O
inactive: HT29 colon 106% | SNB-75 CNS 94.5% | SNB-19 CNS 112% | U251 CNS 105% | PC-3 prostate 104% | SK-MEL-5 melanoma 103% | UACC-62 melanoma 112% | LOX IMVI melanoma 92.7% | SK-MEL-28 melanoma 111% | SK-MEL-2 melanoma 102% | SN12C renal 111% | UO-31 renal 78.4% | TK-10 renal 105% | ACHN renal 116% | CAKI-1 renal 95.5% | A498 renal 110% | MOLT-4 leukemia 101% | SR leukemia 107%

COc1cc2cc3c(nc2cc1OC)CCN3Cc1ccc(NC(=O)c2ccc(Cl)c(C(F)(F)F)c2)cc1
inactive: HT29 colon 105% | SNB-75 CNS 61.7% | SNB-19 CNS 86.6% | U251 CNS 84.6% | PC-3 prostate 69.6% | SK-MEL-5 melanoma 85% | UACC-62 melanoma 79.9% | LOX IMVI melanoma 89.9% | SK-MEL-28 melanoma 97.9% | SK-MEL-2 melanoma 108% | SN12C renal 91.3% | UO-31 renal 71.9% | TK-10 renal 131% | ACHN renal 84.7% | CAKI-1 renal 84.3% | A498 renal 130% | MOLT-4 leukemia 56.8% | SR leukemia 70.6%

CCOC(=O)N1C=CC2C=CC1C1C=CC=CC2N1C(=O)OCC (configuration not stated)
inactive: HT29 colon 94.8% | SNB-75 CNS 80.4% | SNB-19 CNS 94.1% | U251 CNS 93.5% | PC-3 prostate 90.1% | SK-MEL-5 melanoma 84.1% | UACC-62 melanoma 91.6% | LOX IMVI melanoma 102% | SK-MEL-28 melanoma 87.8% | SK-MEL-2 melanoma 90.9% | SN12C renal 99.3% | UO-31 renal 83.4% | TK-10 renal 111% | ACHN renal 101% | CAKI-1 renal 84.5% | A498 renal 89.7% | MOLT-4 leukemia 95.5%

CCN(CC)CCC(CNc1c(C)cnc2cc(Cl)ccc12)c1ccc(Cl)cc1 (configuration not stated)
inactive: HT29 colon 14.8% | SNB-75 CNS 65.3% | SNB-19 CNS 68.1% | U251 CNS 48.6% | PC-3 prostate 55.9% | LOX IMVI melanoma 33.6% | SK-MEL-2 melanoma 92.8% | SN12C renal 56.7% | UO-31 renal 41.8% | TK-10 renal 89.6% | ACHN renal 44.8% | CAKI-1 renal 60.1% | A498 renal 19.8% | MOLT-4 leukemia 39.5%
active: SK-MEL-5 melanoma -94.2% | UACC-62 melanoma -28.8% | SK-MEL-28 melanoma -88.8% | SR leukemia -10.8%

Clc1ccc(Nc2ccnc(NCCCNc3ccnc4cc(Cl)ccc34)n2)cc1
active: HT29 colon -69.3% | SNB-75 CNS -89.2% | SNB-19 CNS 4.15% | U251 CNS -93.2% | PC-3 prostate -27.5% | SK-MEL-5 melanoma -100% | UACC-62 melanoma -90.5% | LOX IMVI melanoma -77.5% | SK-MEL-28 melanoma -92.1% | SK-MEL-2 melanoma -91% | SN12C renal -51.6% | UO-31 renal -46.2% | TK-10 renal -82.9% | ACHN renal -93.9% | CAKI-1 renal -71.5% | A498 renal -4.52% | CCRF-CEM leukemia -19.9% | MOLT-4 leukemia -31.5% | SR leukemia -55.5%

CCC(=O)N1C/C(=C/c2ccc(Cl)cc2)C(=O)/C(=C/c2ccc(Cl)cc2)C1
active: HT29 colon -72.8% | SNB-19 CNS -19.3% | U251 CNS -80.1% | PC-3 prostate -44.1% | SK-MEL-5 melanoma -64.1% | UACC-62 melanoma -74.8% | LOX IMVI melanoma -85.7% | SK-MEL-28 melanoma -74.2% | SK-MEL-2 melanoma -21.5% | SN12C renal -26.1% | UO-31 renal -94% | TK-10 renal -30.6% | ACHN renal -50.7% | CAKI-1 renal -20.7% | A498 renal -26.7% | MOLT-4 leukemia -8.59% | SR leukemia -27.9%
inactive: SNB-75 CNS 20%

COC(=O)C1=NNC(=S)N(c2cc(C)[nH]n2)C(=O)C1
inactive: HT29 colon 113% | SNB-75 CNS 93.9% | SNB-19 CNS 98% | U251 CNS 101% | PC-3 prostate 99.1% | SK-MEL-5 melanoma 101% | UACC-62 melanoma 103% | LOX IMVI melanoma 95.9% | SK-MEL-28 melanoma 114% | SK-MEL-2 melanoma 100% | SN12C renal 96.3% | UO-31 renal 76.5% | TK-10 renal 114% | ACHN renal 107% | CAKI-1 renal 92.5% | A498 renal 81.8% | MOLT-4 leukemia 84.1% | SR leukemia 86.3%
